# Reference: PubChem BioAssay (NCATS)
# Results filed as inconclusive are left out. Calls of active or inactive are those of the source. The call rests on the fitted dose curve; in most records, active means well fitted inhibition curve with a large enough effect; inconclusive means small, poorly fitted or top-dose-only effect; inactive means no such curve, though single readings can be large or run the other way.
# Target: Retinaldehyde dehydrogenase 3 (Homo sapiens) (UniProt P47895)
# Test: qHTS for Inhibitors of the Aldehyde Dehydrogenase Family (ALDH1A3) Confirmatory screens (AID 2061311); further: nearly all actives have a fitted effect of over 60% in size
# Settings: ALDH inhibition qHTS; series mostly up to 46 µM; activity change, negative = inhibition: at the top concentration
# On the % scale 0 is the no-effect control and ±100 the full control effect; potency means the concentration at half of the fitted maximal effect.
SMILES,Potency,"activity change, negative = inhibition",outcome
O=[N+]([O-])c1ccc2nc(N3CCNCC3)ccc2c1,10 µM (active),,
O=[N+]([O-])c1cc(O)c(O)c([N+](=O)[O-])c1,10.1 µM (active),,
CCOC(=O)c1ncn2c1[C@@H]1CCCN1C(=O)c1cc(OC)ccc1-2,,0.724% (inactive),
CC/C=C/C=C/C1(C)OC(OC)=C(C(=O)C2C(C)C(=O)c3cc(OC)c(O)c(O)c3C2(C)O)C1=O (centres undefined),11 µM (active),,
COC1=C[C@@H]2[C@@H]3Cc4ccc(OC)c(O)c4[C@]2(CCN3C)CC1=O,,,inactive
CCc1[nH]c2ccc(OC)cc2c1CCN(C)C,,-11.2% (inactive),
C/C=C(/C)C1C=CC2CC(C)CC(C)C2C1/C(O)=C1\C(=O)NC(CC(C)(O)C(=O)O)C1=O (centres undefined),,-18.6% [at 25.8 µM] (inactive),
COc1cc(N2CCN(C)CC2)ccc1N,25.2 µM (active),,
COc1ccc2c(C(=O)c3ccc(Cl)cc3)c(C)n(CC(=O)O)c2c1,,-7.9% (inactive),
